# ELG1 genotoxic: qHTS screen for small molecules that induce genotoxicity in human embryonic kidney (HEK293T) cells expressing luciferase-tagged ELG1. HEK293T ELG1-luciferase reporter, luminescence, 16 h. Potency, µM (titrated, usually from 46 µM), for the others: at the highest dose activity change, positive = activation, most hits filed as activators. 330,000 compounds, 1.3% hits; also: % of control where 0% means no effect; nearly all actives have a fitted effect of over 60% in size
#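 16 hr compound incubation (37 °C, 5% CO2) of HEK293T cells carrying luciferase-tagged ELG1; luciferase then measured by ONE-Glo luminescence after 30 min at RT.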
# FLuc counter: qHTS profiling assay for firefly luciferase inhibitor/activator using purifed enzyme and Km concentrations of substrates (counterscreen for miR-21 project). AID 588342, 2011. 360,000 compounds, 6.9% hits. purified FLuc, Km substrates, luminescence inhibition. Potency, µM (doses to about 57.5 µM), without a hit: at the highest dose activity change, negative = inhibition, actives largely listed as inhibitors;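 also: plate controls were vehicle for no effect and reference inhibitor for full effect; nearly all actives have a fitted effect of over 55% in size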
# Target sequence (P08659 whole entry, looked up): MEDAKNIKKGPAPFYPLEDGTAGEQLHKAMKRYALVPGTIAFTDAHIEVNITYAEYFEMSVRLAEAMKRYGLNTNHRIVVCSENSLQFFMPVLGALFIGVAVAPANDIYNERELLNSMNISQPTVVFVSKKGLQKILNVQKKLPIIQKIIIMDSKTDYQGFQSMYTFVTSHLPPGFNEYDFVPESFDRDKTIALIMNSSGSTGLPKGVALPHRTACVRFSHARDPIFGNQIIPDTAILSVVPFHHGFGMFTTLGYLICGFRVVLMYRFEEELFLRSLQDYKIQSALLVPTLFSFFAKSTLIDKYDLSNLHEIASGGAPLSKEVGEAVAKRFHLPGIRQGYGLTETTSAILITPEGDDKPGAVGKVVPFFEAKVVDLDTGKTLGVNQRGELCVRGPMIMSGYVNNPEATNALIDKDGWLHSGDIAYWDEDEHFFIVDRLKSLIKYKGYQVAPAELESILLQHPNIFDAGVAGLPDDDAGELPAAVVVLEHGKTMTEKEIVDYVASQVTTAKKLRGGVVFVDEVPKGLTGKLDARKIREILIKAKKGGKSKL
#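 Biochemical qHTS of compounds, final roughly 60 µM downward over six points, against 10 nM purified firefly luciferase using Km concentrations of substrates (10 uM D-luciferin, 10 uM ATP) in Tris acetate pH 7.5 buffer; luminescence output.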
# Rab9 prom act: qHTS Assay for Rab9 Promoter Activators. Huh7 Rab9 promoter-luciferase reporter, luminescence, 24 h. Potency, µM (titrated, usually from 9.22 µM), without a hit: at the highest dose activation, negative = inhibition, actives largely listed as activators. 320,000 compounds, 2.8% hits; also: % of control where 0% means no effect; nearly all actives have a fitted effect of over 60% in size
#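 Quantitative HTS format; Huh7 Rab9-luciferase reporter cells (1500/well) receive compound 2 h post-plating, incubate 24 h at 37 °C, then get luciferase reagent for 10 min before luminescence reading.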
# NPC1 prom act: qHTS Assay for NPC1 Promoter Activators. 320,000 compounds, 2.4% hits. Huh7 NPC1 promoter luciferase reporter, 24 h. Potency, µM (top dose mostly 9.22 µM), for the others: top-dose activation, most hits filed as activators; also: % of control where 0% means no effect; nearly all actives have a fitted effect of over 60% in size
#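 Huh7 reporter cells (NPC1 promoter driving luciferase) are dosed with compound for 24 h at 37 °C, 5% CO2; luciferase detection reagent is then added and luminescence measured after 10 min at ambient temperature.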
# SMN2 splice enh: qHTS Assay for Enhancers of SMN2 Splice Variant Expression; HEK293 SMN2-luciferase splicing reporter, luminescence, 30-36 h; Potency, µM (titrated, usually from 46.1 µM), without a hit: top-dose activity change, positive = activation, usual class: activators; 210,000 compounds, 2.8% hits; AID 1458, 2008; also: % of control where 0% means no effect; nearly all actives have a fitted effect of over 55% in size
#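 HEK293 cells carry an SMN2 minigene-luciferase reporter in which exon 7 inclusion puts luciferase in frame. Cells were seeded at 2000 cells/well, attached for 10-12 hours, then exposed to compounds for 30-36 hours at 37C before ONE-Glo luminescence.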
# Active calls of the source: *; ? = inconclusive; nt = not tested or not shown; [ ] = remark or other dose. In the library only some 7.4% were active in any assay of this set; here they are far more common. Calls follow the shape of the dose curve; as a rule, active = well fitted curve in the direction sought with a large enough effect; inconclusive = small, poorly fitted or top-dose-only effect, or another doubt; inactive = no such curve, though single readings can be large; an effect the other way counts as inactive or inconclusive. Potency is read from the fitted curve at half-maximal effect.
SMILES,ELG1 genotoxic,FLuc counter,Rab9 prom act,NPC1 prom act,SMN2 splice enh
COc1cc(OC)c(N(C)C(=O)Nc2cn(CC(C)C)c(=O)c3ccccc23)cc1Cl,nt,-1%,nt,nt,nt
COc1ccc(C2=NS(=O)(=O)N(C)C(C(=O)Nc3ccc(OC(F)(F)F)cc3)=C2)cc1,nt,-1%,nt,nt,nt
CCNC(=S)Nc1cccc(NC(=O)c2ccccc2O)c1,0%,?,8%,4%,nt
COc1ccc2c(c1)CC(C(=O)Nc1ccc(Br)c(C)c1)CO2 (stereo unspecified),nt,-1%,nt,nt,nt
CCC(=O)N1CCN(c2nc(-c3ccc(Cl)cc3)cs2)CC1,4%,27µM*,1%,2%,-42%
C[N+](C)(C)C(Cc1c[nH]c2ccccc12)C(=O)[O-] (stereo unspecified),3%,0%,-1%,1%,nt
CC(=Nc1ccc(C)c(C)c1)C1=C(O)CSC1=O,18µM*,11µM*,?,21%,?
O[C@@H]1[C@@H](OCc2ccccc2)OC[C@H](O)[C@@H]1O,nt,nt,nt,nt,-2%[9.22 µM]
Cc1nc2ccc(NC(=S)NC3CCCCC3)cc2nc1C,6%,17µM*,3.5µM*,?,17%
CC(=O)c1c(C)[nH]c(C(=O)NCCc2ccccc2)c1C,?,11µM*,1.3µM*,2.5µM*,11µM*
CCOC(=O)N1CCN(C(=O)c2cc(COc3cccc(C(F)(F)F)c3)on2)CC1,?,15µM*,2.8µM*,3.2µM*,nt
COC(=O)c1ccc(N=NNc2ccc(C(=O)OC)cc2)cc1,18µM*,?,?,?,?
Cc1ccc(C)c(OCc2cc(C(=O)N3CCOCC3)no2)c1,?,21µM*,?,23%,nt
C/C(=N/OC(=O)c1ccc(C)cc1)c1cccs1,1%,0.076µM*,2%,-1%,11%
CCOc1ccc(NC(=O)c2csc3c2CCCC3)cc1,?,2.7µM*,3.5µM*,2.2µM*,11µM*
COC(=O)CNC(=O)COC(=O)/C=C/c1ccc2ccccc2n1,7%,?,-2%,1%,3%
COc1cccc(-c2cc(C(=O)NCc3ccccc3)[nH]n2)c1,nt,21µM*,nt,nt,nt
C/C=C\C=C/C(=O)Nc1cccc(C2=NOC3(C2)C[C@H](C(N)=O)N(C(=O)Cc2ccc([N+](=O)[O-])cc2)C3)c1 (stereo partly specified),8%,21µM*,1%,-1%,nt
CC(C)Oc1cc(O)c2c(=O)c(-c3ccc(O)cc3)coc2c1,16µM*,5.4µM*,1.4µM*,0.89µM*,7.1µM*
O=C(NCc1cccs1)c1ccc(N2CCCCC2)nc1,nt,21µM*,nt,nt,?
CCN(C(=O)CSc1nc2ccccc2n1CC(=O)N1CCCC(C)C1)c1ccccc1 (stereo unspecified),nt,-4%,nt,nt,nt
Cc1c(NC(=O)c2cccc3c(Cl)cccc23)cccc1-c1nc2ccccc2o1,nt,4%,nt,nt,-1%
O=C(COc1ccc(Cl)cc1)Nc1cccc(-c2ccc3nncn3n2)c1,2%,?,-3%,-4%,-18%
O=c1c(N2CCN(c3cccc(C(F)(F)F)c3)CC2)csc2ccccc12,nt,0%,nt,nt,nt
Cc1ccc(S(=O)(=O)NCCc2nnc3ccc(SCc4ccc(F)cc4)nn23)cc1,nt,-9%,nt,nt,nt
SMILES,ELG1 genotoxic,FLuc counter,Rab9 prom act,NPC1 prom act,SMN2 splice enh
COc1ccc(NS(=O)(=O)c2cccc(C(=O)N(C)CC(=O)Nc3ccc(C)cc3)c2)cc1,-4%,1%,-12%,-6%,nt
COc1ccc(-c2nn(-c3ccccc3)cc2/C=N/Nc2ccccn2)cc1,?,2%,-1%,-8%,-10%
CCOc1ccc(NC(=O)c2ccco2)cc1,?,4.8µM*,0.63µM*,0.71µM*,10µM*
Cc1cccc(NC(=O)CSc2nccn2Cc2ccco2)c1,?,15µM*,2.8µM*,3.2µM*,nt
O=C(/C=C/c1ccc(Cl)cc1Cl)NCc1ccncc1,0%,?,3%,4%,-20%
Fc1ccc(/C=N\Nc2cccc(F)c2)cc1,0%,13µM*,-1%,-2%,nt
CCc1ccc(Nc2nnc(SCC(=O)N(C)C3CCS(=O)(=O)C3)s2)cc1 (stereo unspecified),?,0.43µM*,?,3.5µM*,nt
Cn1c(C(=O)NCc2ccccc2)cc2oc3ccccc3c21,7%,13µM*,?,17%,32µM*
COc1ccc(OC)c(S(=O)(=O)Nc2cccc(-c3ccc(N4CCCCCC4)nn3)c2)c1,-4%,17µM*,8%,-4%,nt
O=C(CSc1ncccn1)N/N=C/c1ccc2c(c1)OCO2,?,11µM*,?,26%,nt
Clc1ccc(N/N=C/c2ccncc2)cc1Cl,?,?,?,?,13µM*
COc1cc(CN(C(=O)c2cccc(C)c2)c2ccccn2)cc(OC)c1OC,nt,5%,nt,nt,nt
COc1ccc2c(c1)-c1nc(NC(=O)c3ccc(C)cc3)sc1CC2,nt,2.7µM*,nt,nt,12%
O=C(c1cn(-c2ccc(Cl)c(Cl)c2)nn1)C1CC1,7%,2%,?,?,8%
CC(=O)Nc1cccc(C(=O)/C=C/c2ccc(F)cc2)c1,?,19µM*,0%,2%,-12%
COCCNc1ncnc2c1cnn2-c1ccc(Cl)cc1,nt,7.6µM*,1.8µM*,1.8µM*,nt
NC(=S)Nc1cccc(-c2n[nH]c(=S)o2)c1,-1%,-19%,-3%,-7%,nt
COCCn1c(SCC#N)nnc1-c1ccc([N+](=O)[O-])cc1,1%,-1%,-14%,-2%,14%
Cc1ccc(NC(=O)c2ccc(-c3ccccc3)s2)cc1,nt,-15%,nt,nt,5%
Brc1ccccc1OCCOCCOc1cccc2cccnc12,3%,-2%,-2%,0%,-9%
CCOc1cc(C(=O)Nc2ccc(S(=O)(=O)Nc3onc(C)c3C)cc2)cc(OCC)c1OCC,-4%,nt,nt,nt,nt
COc1ccc(-c2nnc(SCc3ccc(C(=O)O)cc3)n2C)cc1OC,-3%,4%,-3%,-4%,nt
Clc1c2c(nc3ccccc13)CCC2,-1%,?,2%,-7%,nt
CC#CCCCC(=O)Nc1ccccc1C(=O)O,?,19µM*,?,?,?
Cn1nnnc1SCCNCc1ccc(OCc2ccc(Cl)cc2)cc1,nt,?,nt,nt,-55%

# Compound activity deposited in PubChem BioAssay by National Center for Advancing Translational Sciences (NCATS).
